Compound activity from PubChem.
ALDH1A1 block: blocks purified human ALDH1A1 activity; Potency, µM (highest dose often 75.3 µM), for inactives: top-dose activity, negative = inhibition, usual class: inhibitors; Purified ALDH1A1, NADH fluorescence, propionaldehyde substrate; P00352; actives 7.3% (n = 220,000);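 further: potency means the concentration at half of the fitted maximal effect; plate controls were no enzyme wells and a reference inhibitor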
PNC inhibitor: perinucleolar compartment assembly inhibition; actives 3.1% (n = 140,000); PC3M PTB-GFP, PNC prevalence imaging, 16 h; hits give low values; AID 2417; activity change (PNC), negative = inhibition, % at 10 µM;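 active means readout at or below -70, meaning at least 70% loss of cells showing the perinucleolar compartment, a nuclear body marking cancer cells; inconclusive means readout between -30 and a set limit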;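 further: plate controls were DMSO wells for no effect and camptothecin positive control wells for full effect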
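Read-out is percentage of cells bearing a perinucleolar compartment, from automated 20x imaging of fixed, Hoechst-stained PC3M PTB-GFP cells. Cells were seeded 4 h, then exposed 16 h to compound (23 nl of library stock) in duplicate plates.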
HPGD block: inhibitors of human 15-hydroxyprostaglandin dehydrogenase (HPGD); P15428; purified HPGD, NADH fluorescence kinetic, PGE2 substrate; Potency, µM, without a hit: at the highest dose activity change, negative = inhibition, actives largely listed as inhibitors; actives 4.3% (n = 150,000); AID 894; further: potency means the concentration at half of the fitted maximal effect
Target sequence (P15428 whole entry, looked up): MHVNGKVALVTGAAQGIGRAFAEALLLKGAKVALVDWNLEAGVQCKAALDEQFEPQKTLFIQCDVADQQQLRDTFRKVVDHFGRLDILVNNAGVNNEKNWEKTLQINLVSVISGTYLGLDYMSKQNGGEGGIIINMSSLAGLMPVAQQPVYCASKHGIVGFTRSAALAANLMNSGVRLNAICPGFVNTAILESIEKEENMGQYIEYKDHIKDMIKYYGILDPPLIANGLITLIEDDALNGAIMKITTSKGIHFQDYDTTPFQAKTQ
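NADH formation kinetics: reaction with 30 uM PGE2 and 1 mM NAD+ (final), 20 nM enzyme, Tris-HCl pH 8 with Tween 20, after 15 min compound preincubation at room temperature. Fluorescence change, last versus first of five reads.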
* = called active by the depositor; ? = inconclusive; nt = not tested or not shown; [ ] = another dose, or the depositor's remark. Only some compounds are listed: those with a hit (about 11% of all), similar ones and a draw of the others. Unless noted, the call rests on the fitted dose curve; in most records, active means well fitted inhibition curve with a large enough effect (not every such curve was filed as active); inconclusive means small, poorly fitted or top-dose-only effect, or another doubt; inactive means no such curve, though single readings can be large or run the other way. Unless noted, on the % scale 0 is the no-effect control and ±100 the full control effect.

SMILES	ALDH1A1 block	PNC inhibitor	HPGD block
C/C(=N\NC(=O)c1ccn(C)n1)c1cccc(NC(=O)c2ccncc2)c1	59%	32	0%
Cc1[nH]nc(SCC(=O)NCCc2ccccc2)c1[N+](=O)[O-]	2%	nt	nt
Nc1nnc(-c2ccc(Cl)c([N+](=O)[O-])c2)s1	28µM*	nt	nt
CCn1c(CNC(=O)Cc2ccc(OC)cc2)nnc1SCCOc1ccccc1	-1%	-12	-4%
CN(C)CCN1C(=O)C(O)=C(C(=O)c2cc3ccccc3o2)C1c1cccc(Br)c1 (stereo unspecified)	-1%	-6	-11%
N/C(=N\OC(=O)CCCOc1ccccc1)c1cccc([N+](=O)[O-])c1	-1%	nt	nt
CN(C)S(=O)(=O)c1ccc2c(c1)nc(CCC(=O)NCC1CCCCC1)n2C	?	-3	-2%
Cc1cc(-c2n[nH]c(=S)n2/N=C/c2cc([N+](=O)[O-])ccc2Cl)n[nH]1	?	11	25µM*
COc1ccc(-n2cccc2C=O)cc1	11µM*	20	-11%
Cc1sc2ncn(CC(=O)OC(C)C)c(=O)c2c1C	-1%	?	-3%
O=C(/C=C/c1ccccc1Cl)N(Cc1ccccc1)C1CCS(=O)(=O)C1 (stereo unspecified)	11µM*	-21	-8%
COC(=O)c1ccc(-c2nn(C)c(=O)c3ccccc23)cc1	?	-108*	?
Cc1ccc(Nc2ncnc(N)n2)cc1	-2%	nt	nt
O=c1/c(=C/c2ccccn2)sc2nc3ccccc3n12	6%	-20	-8%
O=C(NCc1ccccc1)c1ccc(C2SCC(=O)N2Cc2ccccc2)cc1 (stereo unspecified)	-6%	86	10µM*
CCOc1cc(/C=C/c2cc(C(=O)O)c3ccccc3n2)ccc1O	0%	21	-17%
O=c1[nH]cnc(O)c1C(c1ccc2c(c1)OCO2)c1c(O)nc[nH]c1=O	1%	nt	nt
Cc1ccccc1-c1n[nH]c(=S)n1Cc1ccccc1	-1%	nt	nt
CN(C(N)=S)c1ccccc1	9%	1	-1%
CCCCC(=O)NCc1ccc2c(c1)cc(C)n2C	-5%	-10	1.1µM*
CN(C)S(=O)(=O)c1cccc(C(=O)C2=C3SC=C(c4ccccc4)N3CC2)c1	2µM*	-20	-25%
CN(Cc1ccccc1)CC(O)COc1ccc(CNCc2ccc(Cl)s2)cc1 (stereo unspecified)	3%	nt	nt
COc1cccc([C@@H]2Oc3ccc(Br)cc3C[C@H]2OC(=O)NS(=O)(=O)c2ccc(C)cc2)c1	-9%	nt	-20%
COc1ccc2o/c(=N\O)c(C(=O)Nc3ccccc3OC)cc2c1	?	18	13µM*
Cc1cccc(NC(=S)Nc2cccc(C(F)(F)F)c2)n1	3%	31	-15%
SMILES	ALDH1A1 block	PNC inhibitor	HPGD block
COC(=O)C1CCN(c2nc3ccccc3nc2C(C#N)C(=O)OCC(C)C)CC1 (stereo unspecified)	?	-83*	-5%
CCOC(=O)N1CCN(c2ccc(C(F)(F)F)cn2)CC1	6%	?	?
COc1cc(CCC(=O)N2CCN(S(=O)(=O)c3ccc(C)c(C)c3)CC2)cc(OC)c1OC	?	5	-13%
CCC(NC(=O)C1CCC1)c1ccccc1 (stereo unspecified)	2%	-100*	-11%
Cc1cccn2c(CN3CCCN(C=O)CC3)c(C(=O)N(C)CCc3ccccc3)nc12	3%	nt	nt
CCn1c(C)nc2cc(C(=O)NNC(=S)NC(=O)c3ccccc3)ccc21	25µM*	nt	nt
CCOC(=O)c1c(C)cc(O)c(C)c1O	1%	nt	-9%
COc1ccc(CNc2ccnc(-c3cccc(NS(C)(=O)=O)c3)n2)c(OC)c1	1%	nt	nt
Cc1ccc2cn[nH]c2c1[N+](=O)[O-]	3%	nt	nt
CNC(=S)N1CCC(NC(=O)C(Cc2ccccc2)NC(C)=O)CC1 (stereo unspecified)	0%	nt	nt
COc1ccccc1C(=O)NNC(=O)c1ccc(NC(=O)C(C)C)cc1	9%	nt	nt
O=C(O)C[C@@H](C(=O)O)C1c2ccccc2-c2ccccc21	9%[13.5 µM]	nt	-9%
CCc1cc(-c2n[nH]c(=S)n2-c2ccccc2C)cs1	8.9µM*	36	?
CC(=O)Nc1ccc2nc(-c3ccc(Br)o3)[nH]c2c1	32µM*	38	-22%
N#Cc1ccccc1Cn1cc(/C=C/[N+](=O)[O-])c2ccccc21	3.5µM*	-11	40µM*
CC(Sc1nncs1)C(=O)Nc1ccc(Cl)cn1 (stereo unspecified)	3%	-9	4%
O=C(N/N=C1\CCCc2ccccc21)c1ccccc1Cl	4%	nt	nt
CC(C)=CC(=O)OCC(=O)Nc1cc(C)cc(C)c1	-5%	nt	nt
COc1ccc(C2=NOC(Cn3c(Cc4ccc(Cl)cc4)nc4c3c(=O)n(C)c(=O)n4C)C2)cc1 (stereo unspecified)	?	-108*	?
CC(=C1C(=O)c2ccccc2C1=O)N1CCC(C(N)=O)(N2CCCCC2)CC1	20µM*	22	-4%
Cc1ccc(NC(=O)CN(C)C(=O)c2ccc(S(=O)(=O)N(C)c3ccccc3)cc2)cc1	3%	nt	nt
CCCN(CC1CC1)C(=S)Nc1ccc(Oc2ccccc2)cc1	-7%	?	-2%
CCc1cccc(CC)c1NC(=O)C1CN(S(=O)(=O)c2ccccc2)CCN1S(=O)(=O)c1ccccc1 (stereo unspecified)	1%	-111*	nt
Cc1ccc(S(=O)(=O)C/N=C(/NC(=S)N(c2ccccc2)c2ccccc2)c2ccccc2)cc1	14µM*	-29	32µM*
O=C(CSc1nc(O)cc(=O)[nH]1)N1CCCc2ccccc21	22µM*	-30	18µM*
SMILES	ALDH1A1 block	PNC inhibitor	HPGD block
Cc1ccccc1N1CCN(Cc2nc(Cc3ccccc3)no2)CC1	-5%	nt	nt
O=C1N/C(=N/O)S/C1=C/c1cccnc1	-12%	nt	nt
Oc1ccc(/C(Cc2ccccn2)=N\Nc2ccccc2)c(O)c1	18µM*	nt	nt
O=C(OC(C(=O)Nc1ccc(Cl)cc1C(F)(F)F)c1ccccc1)c1c(Cl)cccc1Cl (stereo unspecified)	3.2µM*	75	-8%
CCOC(=O)c1c(C)nc2c(C#N)cnn2c1C	?	26	?
CCCNC(=O)C1CCN(S(=O)(=O)c2cccs2)CC1	4%	nt	nt
Cc1ccc(S(=O)(=O)N2CCOCC2)cc1C(=O)Nc1c(C)n(C)n(-c2ccccc2)c1=O	5%	-100*	3%
CN(C)C[C@H]1CCC2=C(C1=O)C(c1ccc(Cl)c(Cl)c1)C1=C(CC[C@H](CN(C)C)C1=O)O2	-10%[13.5 µM]	nt	-15%
O=C(Cn1cnc([N+](=O)[O-])n1)NC1CC1	0%	nt	nt
O=C(Cn1cnc2scc(-c3ccccc3)c2c1=O)N1CCOCC1	6%	11	3%
Cc1nn(Cc2ccccc2)c(C)c1/C=N/NC(=O)CNc1cccc(C(F)(F)F)c1	-9%	14	-10%
